# In all, about 2,700 compounds went through this assay and about 160 (5.9%) showed an effect of 50% or more. Only a selection was taken, and strong results are over-represented in it overall.
# Target: Nonstructural protein 3 (Zika virus) (UniProt A0A024AXB9)
# [1] = PRVABC59, Concentration 50.0 uM, Number of replicates 1.0
# [2] = PRVABC59, Concentration 15.0 uM, Number of replicates 1.0
# Nonstructural protein 3 (Zika virus), sequence (A0A024AXB9 as listed by the source): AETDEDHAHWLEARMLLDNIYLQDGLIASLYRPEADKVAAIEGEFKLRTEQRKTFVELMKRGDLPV
structure (smiles),measurement,setting,value
COc1cc(NC(=O)C2CCN(c3ccc(C=O)cc3)CC2)cc(OC)c1,inhibition,[1],28%
O=Cc1ccc(N2CCC(C(=O)Nc3cc(Cl)c(O)c(Cl)c3)CC2)cc1,inhibition,[1],98.7%
O=Cc1ccc(N2CCC(C(=O)Nc3cc(Cl)ccc3Br)CC2)cc1,inhibition,[1],19.5%
O=Cc1ccc(N2CCC(C(=O)Nc3ccc(O)cc3[N+](=O)[O-])CC2)cc1,inhibition,[1],38.4%
O=Cc1ccc(N2CCC(C(=O)Nc3cc(Cl)cc(Cl)c3O)CC2)cc1,inhibition,[1],92.4%
O=Cc1ccc(N2CCC(C(=O)Nc3cc(Cl)c(F)c(Cl)c3)CC2)cc1,inhibition,[1],20.1%
O=Cc1ccc(N2CCC(C(=O)Nc3c(Cl)cc(Cl)cc3Br)CC2)cc1,inhibition,[1],22.3%
O=Cc1ccc(N2CCC(C(=O)Nc3ccc([N+](=O)[O-])cc3Cl)CC2)cc1,inhibition,[1],39.8%
O=Cc1ccc(N2CCC(C(=O)Nc3ccc(Cl)c(Cl)c3)CC2)cc1,inhibition,[1],22.8%
O=Cc1ccc(N2CCC(C(=O)Nc3cc(Cl)cc([N+](=O)[O-])c3O)CC2)cc1,inhibition,[1],93.4%
Cc1cc(-c2nn(C)cc2NC(=O)c2ccccc2C(F)(F)F)[nH]n1,inhibition,"PRVABC59, Concentration 49.5 uM, Number of replicates 2.0, Standard deviation 1.8946804704330402 %",-3.15%
same,inhibition,"PRVABC59, Concentration 99.01 uM, Number of replicates 2.0, Standard deviation 0.666066751064398 %",-1.39%
same,inhibition,"PRVABC59, Concentration 198.0 uM, Number of replicates 2.0, Standard deviation 1.3743584908968294 %",2.3%
O=C(Nc1cnc(Br)c(Cl)n1)c1cc(Cl)ccc1NS(=O)(=O)c1ccc(Oc2ccccc2Cl)cc1,inhibition,[2],20.6%
O=Cc1ccc(N2CCC(C(=O)NCCc3ccc(C(F)(F)F)cc3)CC2)cc1,inhibition,[1],25.7%
CCOC(=O)c1cc(Cn2cc(C3CCNCC3)c(C)n2)on1,inhibition,"PRVABC59, Concentration 49.5 uM, Number of replicates 2.0, Standard deviation 3.597880558823145 %",-0.431%
same,inhibition,"PRVABC59, Concentration 99.01 uM, Number of replicates 2.0, Standard deviation 3.9852172616025077 %",-1.41%
same,inhibition,"PRVABC59, Concentration 198.0 uM, Number of replicates 2.0, Standard deviation 1.6156285466659275 %",-2.54%
CC1(C)[C@H]2CC[C@]1(C)[C@H](NC(=O)C1CCN(c3ccc(C=O)cc3)CC1)C2,inhibition,[1],-4.03%
O=Cc1ccc(N2CCC(C(=O)Nc3cccc(Cl)c3Br)CC2)cc1,inhibition,[1],21%
c1cnc(N2CCOCC2)c(CN2CC[C@H](c3c[nH]c4ccccc34)C2)c1,inhibition,"PRVABC59, Concentration 49.5 uM, Number of replicates 2.0, Standard deviation 0.5816150455075427 %",4.93%
same,inhibition,"PRVABC59, Concentration 99.01 uM, Number of replicates 2.0, Standard deviation 1.6761828626765602 %",10.2%
same,inhibition,"PRVABC59, Concentration 198.0 uM, Number of replicates 2.0, Standard deviation 1.4600963075359947 %",18.9%
Nc1cccc2c(Cl)ccnc12,inhibition,"PRVABC59, Concentration 49.95 uM, Number of replicates 2.0, Standard deviation 13.26082141913299 %",25%
same,inhibition,"PRVABC59, Concentration 99.9 uM, Number of replicates 2.0, Standard deviation 5.807935528538471 %",61.3%
Nc1ccc(Cl)c2ncccc12,inhibition,"PRVABC59, Concentration 49.95 uM, Number of replicates 2.0, Standard deviation 10.856665376334321 %",2.86%
same,inhibition,"PRVABC59, Concentration 99.9 uM, Number of replicates 2.0, Standard deviation 9.901328830284072 %",10.8%
Nc1ccc(Cl)c2cccnc12,inhibition,"PRVABC59, Concentration 99.9 uM, Number of replicates 2.0, Standard deviation 7.433905478836123 %",-9.18%
Cc1ccc(CN(C(=O)C2CCN(c3ccc(C=O)cc3)CC2)C2CC2)s1,inhibition,[1],27.6%
Cc1cc(CO)c2cccc(Cc3ccccc3NC(=O)c3nc(N)n[nH]3)c2n1,inhibition,"PRVABC59, Concentration 49.95 uM, Number of replicates 2.0, Standard deviation 1.1858913556413317 %",-1.17%
same,inhibition,"PRVABC59, Concentration 99.9 uM, Number of replicates 2.0, Standard deviation 1.6592298829189325 %",2.56%
Cc1cc(CO)c2cccc(NC(=O)[C@@H](N)CCN)c2n1,inhibition,"PRVABC59, Concentration 49.95 uM, Number of replicates 2.0, Standard deviation 10.156724992387474 %",7.81%
same,inhibition,"PRVABC59, Concentration 99.9 uM, Number of replicates 2.0, Standard deviation 27.740304464442595 %",6.58%
Cc1cc(CO)c2cccc(NC(=O)CCN)c2n1,inhibition,"PRVABC59, Concentration 49.95 uM, Number of replicates 2.0, Standard deviation 0.34164167967973086 %",58.9%
same,inhibition,"PRVABC59, Concentration 99.9 uM, Number of replicates 2.0, Standard deviation 0.25939261057290325 %",94.2%
Cc1cc(Cl)c2cccc(NC(=O)CCN)c2n1,inhibition,"PRVABC59, Concentration 49.95 uM, Number of replicates 2.0, Standard deviation 0.2024559271573544 %",95.1%
same,inhibition,"PRVABC59, Concentration 99.9 uM, Number of replicates 2.0, Standard deviation 0.15816464699422608 %",91.2%
CC(=O)N[C@@H](CCCN)C(=O)Nc1cccc2c(Cl)cc(C)nc12,inhibition,"PRVABC59, Concentration 99.9 uM, Number of replicates 2.0, Standard deviation 3.96053156793845 %",2.63%
CC(=O)N[C@@H](CCCCN)C(=O)Nc1cccc2c(Cl)cc(C)nc12,inhibition,"PRVABC59, Concentration 49.95 uM, Number of replicates 2.0, Standard deviation 3.802363243631691 %",19.9%
same,inhibition,"PRVABC59, Concentration 99.9 uM, Number of replicates 2.0, Standard deviation 2.8723353743500515 %",37.2%
Cc1cc(CO)c2cccc(NC(=O)Cc3cccc(CN)c3)c2n1,inhibition,"PRVABC59, Concentration 49.95 uM, Number of replicates 2.0, Standard deviation 2.002239649301327 %",8.36%
same,inhibition,"PRVABC59, Concentration 99.9 uM, Number of replicates 2.0, Standard deviation 0.9082841415474754 %",22.1%
Cc1cc(CO)c2cccc(NC(=O)c3nc(N)n[nH]3)c2n1,inhibition,"PRVABC59, Concentration 49.95 uM, Number of replicates 2.0, Standard deviation 1.6810779662500097 %",28.9%
same,inhibition,"PRVABC59, Concentration 99.9 uM, Number of replicates 2.0, Standard deviation 2.6897269039186593 %",60.8%
Cc1cc(CO)c2cccc(Cc3cccc(NC(=O)c4nc(N)n[nH]4)c3)c2n1,inhibition,"PRVABC59, Concentration 49.95 uM, Number of replicates 2.0, Standard deviation 3.2981012364268594 %",-0.767%
same,inhibition,"PRVABC59, Concentration 99.9 uM, Number of replicates 2.0, Standard deviation 3.2421151330326254 %",4.54%
O=C(Nc1c(Cl)cncc1Cl)c1cc(Cl)ccc1NS(=O)(=O)c1ccc(Oc2ccccc2Cl)cc1,inhibition,[2],22%
O=Cc1ccc(N2CCC(C(=O)NC[C@@H](c3ccc(Cl)cc3)N3CCCC3)CC2)cc1,inhibition,[1],18.7%
O=Cc1ccc(N2CCC(C(=O)Nc3nc4cc(Cl)ccc4s3)CC2)cc1,inhibition,[1],22.7%
CN1CCN(c2ccccc2NC(=O)C2CCN(c3ccc(C=O)cc3)CC2)CC1,inhibition,[1],22.1%
N[C@@H]1CCCC[C@H]1C(=O)Nc1cccc2cccnc12,inhibition,"PRVABC59, Concentration 99.9 uM, Number of replicates 2.0, Standard deviation 1.8980185851288 %",-8.2%
O=C(Nc1cccc2cccnc12)C1CCNCC1,inhibition,"PRVABC59, Concentration 49.95 uM, Number of replicates 2.0, Standard deviation 0.5440976068370852 %",42.6%
same,inhibition,"PRVABC59, Concentration 99.9 uM, Number of replicates 2.0, Standard deviation 0.5440976068370852 %",92%
CC(=O)N[C@@H](CCCN)C(=O)Nc1cccc2cccnc12,inhibition,"PRVABC59, Concentration 49.95 uM, Number of replicates 2.0, Standard deviation 1.6196420224622259 %",19.2%
same,inhibition,"PRVABC59, Concentration 99.9 uM, Number of replicates 2.0, Standard deviation 2.0688397621434533 %",38.7%
O=C(c1cc(Cl)ccc1NS(=O)(=O)c1ccc(Oc2ccccc2Cl)cc1)N1CCC(O)(c2ccc(Cl)cc2)CC1,inhibition,[2],26.1%
O=C(N[C@@H](c1ccccc1)c1ccc(Br)cc1)c1cc(Cl)ccc1NS(=O)(=O)c1ccc(Oc2ccccc2Cl)cc1,inhibition,[2],8.89%
O=C(N[C@H](CO)Cc1ccc(Cl)cc1)c1cc(Cl)ccc1NS(=O)(=O)c1ccc(Oc2ccccc2Cl)cc1,inhibition,[2],50.2%
O=C(N[C@H](c1ccccc1)c1ccco1)c1cc(Cl)ccc1NS(=O)(=O)c1ccc(Oc2ccccc2Cl)cc1,inhibition,[2],53.4%
O=C(N[C@@H](CO)Cc1ccccc1)c1cc(Cl)ccc1NS(=O)(=O)c1ccc(Oc2ccccc2Cl)cc1,inhibition,[2],33.2%
O=C(NC(c1ccccc1)c1ccccc1)c1cc(Cl)ccc1NS(=O)(=O)c1ccc(Oc2ccccc2Cl)cc1,inhibition,[2],55%
O=C(NCC(c1ccccc1)c1ccccc1)c1cc(Cl)ccc1NS(=O)(=O)c1ccc(Oc2ccccc2Cl)cc1,inhibition,[2],12.2%
O=C(N[C@@H](Cc1ccccc1)c1ccccc1)c1cc(Cl)ccc1NS(=O)(=O)c1ccc(Oc2ccccc2Cl)cc1,inhibition,[2],28.3%
C[C@@H](NC(=O)c1cc(Cl)ccc1NS(=O)(=O)c1ccc(Oc2ccccc2Cl)cc1)c1cccc(Br)c1,inhibition,[2],35.8%
O=C(N[C@H](CO)CC1CCCCC1)c1cc(Cl)ccc1NS(=O)(=O)c1ccc(Oc2ccccc2Cl)cc1,inhibition,[2],40.7%
Cc1ccc2ccccc2c1NC(=O)c1cc(Cl)ccc1NS(=O)(=O)c1ccc(Oc2ccccc2Cl)cc1,inhibition,[2],26.4%
O=Cc1ccc(N2CCC(C(=O)N3CCC(Oc4ncccn4)CC3)CC2)cc1,inhibition,[1],25.2%
O=Cc1ccc(N2CCC(C(=O)Nc3cc(Cl)nc(Cl)n3)CC2)cc1,inhibition,[1],17.4%
O=C(O)c1cccc(NC(=O)c2cccc(Br)c2)c1,inhibition,"PRVABC59, Concentration 49.5 uM, Number of replicates 2.0, Standard deviation 2.5009940749301487 %",-0.982%
same,inhibition,"PRVABC59, Concentration 99.01 uM, Number of replicates 2.0, Standard deviation 3.0157213975013266 %",0.926%
same,inhibition,"PRVABC59, Concentration 198.0 uM, Number of replicates 2.0, Standard deviation 3.887437163113113 %",4.65%
CC(C)(CNC(=O)c1cc(Cl)ccc1NS(=O)(=O)c1ccc(Oc2ccccc2Cl)cc1)c1cccc(Cl)c1,inhibition,[2],47.6%
O=C(NC1CCN(Cc2ccccc2)CC1)c1cc(Cl)ccc1NS(=O)(=O)c1ccc(Oc2ccccc2Cl)cc1,inhibition,[2],8.32%
O=Cc1ccc(N2CCC(C(=O)NCc3cc(F)ccc3Br)CC2)cc1,inhibition,"PRVABC59, Concentration 10.0 uM, Number of replicates 1.0",4.33%
NC(=O)c1cccc(NC(=O)[C@@H](NC(=O)c2ccc(Oc3ccc(C(F)(F)F)cc3)cc2)c2ccc(OCc3ccccc3)cc2)c1,inhibition,"PRVABC59, Concentration 49.5 uM, Number of replicates 2.0, Standard deviation 0.46044521626223894 %",6.3%
same,inhibition,"PRVABC59, Concentration 99.01 uM, Number of replicates 2.0, Standard deviation 0.010097036204057861 %",14.7%
same,inhibition,"PRVABC59, Concentration 198.0 uM, Number of replicates 2.0, Standard deviation 0.34129506399757725 %",30.3%
CCCC[C@H](NC(C)=O)C(=O)N[C@H](C(=O)Nc1cccc(C(N)=O)c1)c1ccc(OCc2ccccc2)cc1,inhibition,"PRVABC59, Concentration 49.5 uM, Number of replicates 2.0, Standard deviation 1.5133642763760644 %",0.392%
same,inhibition,"PRVABC59, Concentration 99.01 uM, Number of replicates 2.0, Standard deviation 2.3397962878359877 %",3.8%
same,inhibition,"PRVABC59, Concentration 198.0 uM, Number of replicates 2.0, Standard deviation 2.8724328178638086 %",7.97%

# Source: ChEMBL document CHEMBL5606458, “ASAP - ZIKV NS2B-NS3 protease fluorescence single point” (2024)
